Assay results published in PubChem BioAssay (NCI).
This is part of a sample that, as a whole, favours compounds with a hit. Of some 83,000 tested, about 20% had one in any assay.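 Compound tested at a single concentration for 48 hours in 96-well plates; a percent growth value below 10 was scored as active.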 Unmarked numbers belong to inactive results. Calls of active or inactive are those of the source. *1 amine or outer side, *2 acyl side, *3 side chain or, on linkers, in order; H or OH if unused. Where a SMILES comes first, the peptide text is derived from it. Bridges are numbered along the chain shown (N, C = ends). Roman numbers before positions name the chains, in order. [ ]: non-standard residue; d: D form. Actinocin(1to9) = Cc1c2oc3c(C)ccc(C(=O)[*:2])c3nc-2c(C(=O)[*:1])c(N)c1=O; NMeV = CN[CH](C(=O)O)C(C)C; Sar = CNCC(=O)O

Columns and labels:
Assay in all cases: NCI-60 one-dose screen, 48 h (100 = growth as untreated, 0 = no growth, -100 = all killed)
Settings in all cases: 10 µM unless noted
[1] = system: RPMI-8226 leukemia
[2] = system: OVCAR-5 ovarian
[3] = system: SK-OV-3 ovarian
[4] = system: IGROV1 ovarian
[5] = system: OVCAR-3 ovarian
[6] = system: HS 578T breast
[7] = system: NCI/ADR-RES ovarian
[8] = system: OVCAR-8 ovarian
[9] = system: OVCAR-4 ovarian

SMILES | growth [1] | growth [2] | growth [3] | growth [4] | growth [5] | growth [6] | growth [7] | growth [8] | growth [9]
CCN(CC)CC(O)CNc1ccc(NCC2CO2)c2c1C(=O)c1ccccc1C2=O (stereo unspecified) | -40.8% (active) | -4.14% (active) | 22.5% | -59.1% (active) | -1.52% (active) | -40.4% (active) | -1.62% (active) | – | –
CC(C)=C1C=C2CC[C@@H]3[C@](C)(CCC[C@@]3(C)C(=O)O)[C@H]2CC1 | 107% | – | 105% | 103% | 98.9% | 110% | 100% | 100% | 94.4%
CC1(C)OCC(COC(c2ccccc2)(c2ccccc2)c2ccccc2)O1 (stereo unspecified) | 105% | – | 112% | 108% | 102% | 103% | 103% | 98.4% | 96%
O=C(c1ccccc1)c1ccc(O)c2ncccc12 | – | 68% | 49.8% | 17% | -36.7% (active) | 52.7% | 2.55% (active) | 8.06% (active) | 15.4%
Nc1cccc2cccc([N+](=O)[O-])c12 | 98.5% | 113% | 103% | 118% | 124% | 103% | 103% | – | 94.8%
CCC1CCCCN1C(=S)N/N=C(\C)c1ccccn1 (stereo unspecified) | – | 30.1% | 8.27% (active) | 2.61% (active) | -18.9% (active) | -3.92% (active) | 5.77% (active) | 9.93% (active) | –
CCOc1cc(F)c([N+](=O)[O-])cc1[N+](=O)[O-] | 24.2% | 77.9% | 99.3% | 91.9% | 46.7% | 90.6% | 11.8% | – | 46.9%
Cc1nc([N+](=O)[O-])c(Sc2nncc(-c3ccccc3)n2)n1C | 62.5% | – | 109% | 89.7% | 78.5% | 99.1% | 81.3% | 89.4% | 83.7%
Nc1nc2ncc(CNc3ccc(C(=O)NC(CCC(=O)NC(CCC(=O)NC(CCC(=O)NC(CCC(=O)NC(CCC(=O)O)C(=O)O)C(=O)O)C(=O)O)C(=O)O)C(=O)O)cc3)nc2c(=O)[nH]1 (stereo unspecified) | 112% | – | 101% | 103% | 118% | 90.1% | 119% | 101% | 111%
COc1cc2c(c(OC)c1OC)-c1ccc(NCc3ccccc3)c(=O)cc1[C@@H](NC(C)=O)CC2 | 8.4% (active) | – | -6.57% (active) | -15.6% (active) | -39.2% (active) | 17.3% | 66.4% | 14.5% | 29.6%
N#CC1c2ccccc2C=CN1C(=O)CCCl (stereo unspecified) | 24.3% | 108% | 97.2% | 95.3% | 91.4% | 104% | 102% | – | 108%
CCN(CC)CCNc1ccc([N+](=O)[O-])c2sc3ccccc3c(=O)c12 | 22.2% | 45% | 32.6% | -10.9% (active) | 36.7% | 20.4% | 32.8% | – | 12%
O=C(c1ccccc1)C(O)C(Br)(CBr)c1ccccc1 (stereo unspecified) | 73.6% | 99.6% | 114% | 90.9% | 89.7% | – | 91.6% | – | 90.8%
O=C(CCl)N1c2ccccc2Sc2c1ccc1ccccc21 | 36.1% | 108% | 106% | 34.4% | 74.3% | 82.1% | 75.3% | 64.2% | –
Oc1cc(Cl)ccc1Cc1ccc(Cl)cc1O | 18.7% | – | 90.8% | 82.5% | 40.2% | – | – | – | 30.1%
COc1cccc2c1C(=O)c1c(O)c3c(c(O)c1C2=O)C[C@@](O)(C(=O)CO)C[C@@H]3OC1CC(OC(C)=O)C(OC(C)=O)C(C)O1 (stereo partly specified) | -43.5% (active) | 1.32% (active) | -10.4% (active) | – | -41.2% (active) | -10.9% (active) | 2.46% (active) | 0.76% (active) | –
O=C(/C=C/c1ccccc1)c1ccccc1O | 26.6% | 91.1% | 107% | 76.5% | 89% | 94.7% | 93.8% | – | 87.6%
O=C(Nc1ccc(Cl)c(Cl)c1)OCc1ccco1 | 51.3% | 76.5% | 83.3% | 52.7% | 47% | 20.5% | 34.4% | – | 64%
CCC(C)C1NC(=O)C(NC(=O)c2c3nc4c(C(=O)NC5C(=O)NC(C(C)CC)C(=O)N6CCCC6C(=O)N(C)CC(=O)N(C)C(C(C)C)C(=O)OC5C)ccc(C)c4oc-3c(C)c(=O)c2N)C(C)OC(=O)C(C(C)C)N(C)C(=O)CN(C)C(=O)C2CCCN2C1=O (stereo unspecified) (I: TIP[Sar][NMeV] / II: TIP[Sar][NMeV]; ester I:1-I:C, II:1-II:C; linker I:N-II:N via Actinocin(1to9); configuration not given here) | -18.8% (active) | -76.6% (active) | 18.2% | -32.4% (active) | 1.47% (active) | – | -42.7% (active) | – | -1.07% (active)
CCC1C[N+]2=C(c3cc(OC)c(OC)cc3CC2)c2c1cc1n2CCc2cc(OC)c(OC)cc2-1 (stereo unspecified) | 11.6% | 79.7% | 94.9% | – | 10% | 42.4% | 101% | 32.4% | 14.7%
CC(O)C(O)C(O)C(O)C(O)C(=O)NNc1ccccc1 (stereo unspecified) | 99.1% | 84.6% | 99.5% | 80% | 99.4% | 91.2% | 84.2% | 96.4% | –
COc1ccc2nc3cc([N+](=O)[O-])ccc3c(NNc3ccccc3)c2c1 | 62.1% | – | 71.9% | 88.2% | 72.6% | – | 84.6% | – | 72.8%
CN(C)c1ccc(/C=C/c2nccc3ccccc23)cc1 | 72% | – | 99.2% | 78.5% | 81.6% | 94.1% | 78.4% | 87.9% | 103%
CC1(O)CCCCCC1 | 102% | – | 93.9% | 103% | 103% | 98.3% | 102% | 102% | 107%
CCCCCCCCCCCC[N+]1(CCCCCCCCCCCC)CCCC(C)C1 (stereo unspecified) | -63.1% (active) | -98.3% (active) | -96.2% (active) | – | -88.7% (active) | -40.8% (active) | 19.6% | – | –
N#C/C(=N\Nc1ccc(Cl)cc1)C(=O)C1CC1 | 44.4% | 91.9% | 65.6% | 54.2% | 39.8% | 23.7% | 79.8% | – | –
NC(=Nc1nc(-c2ccccn2)cc2ccccc12)c1ccccn1 | -11.3% (active) | -15.7% (active) | 19.7% | -9.19% (active) | 29.3% | – | -31.2% (active) | – | 27.1%
Nc1nc(N)c2cc(Sc3cccc(C(F)(F)F)c3)ccc2n1 | 5.83% (active) | 45.1% | 63.9% | 21.9% | 25.4% | 40.4% | 17.7% | 31% | –
O=C(c1ccc(O)c(Br)c1)c1ccc(O)c(Br)c1 | 99.5% | – | 116% | 114% | 114% | 113% | 105% | 106% | 103%
CN(C)CC(C)(CN(C)C)C(=O)/C=C/c1c(Cl)cccc1Cl | -4.62% (active) | – | 91.9% | 73.6% | -31.3% (active) | 71.9% | -29.7% (active) | -26.2% (active) | 62.2%
